# Laboratory results from PubChem BioAssay AID1222 (Sanford-Burnham Center for Chemical Genomics, 2008).
# Screen size: about 190,000 compounds; fewer than 10 were called active.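 How the source made its calls: active means EC50 below 50 µM in the dose-response confirmation; inactive means the rest.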 Only a sample is shown. Potency and affinity values are given separately.
# Assay: protection against thapsigargin-triggered cell killing – 384-well, CSM14.1, ATP luminescence, primary screen (AID 1222);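 further: cell ATP read after overnight thapsigargin exposure of roughly 18 to 22 hours; reference of the scale not given here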
# Conditions: CSM14.1 thapsigargin-induced death rescue, at 20 µM, active compounds read high
row,Compound,cellular ATP content (survival)
1,O=C(NCC1CC1)[C@@H]1C[C@H]1[C@@H](NP(=O)(c1ccccc1)c1ccccc1)c1ccccc1,-1.2% (inactive)
2,CC(=O)c1ccc(OCCCN2CCCCC2)cc1,-1.3% (inactive)
3,O=C(COC(=O)c1cc(Br)ccc1O)Nc1cc(S(=O)(=O)N2CCCC2)ccc1Cl,-0.8% (inactive)
4,O=C(NCCCN1CCCC1)c1cc2c(Cl)nc3ccccc3c2s1,-12% (inactive)
5,CC(=O)Cn1c(N2CCC(Cc3ccccc3)CC2)nc2c1c(=O)[nH]c(=O)n2C,-1.8% (inactive)
6,CCn1c(SCc2ccccc2Cl)nc2nc3c(cc2c1=O)CCCC3,-4.7% (inactive)
7,CC(=O)Nc1ccc(OCc2cccc([N+](=O)[O-])c2)cc1,1.1% (inactive)
8,O=C(CSc1nc2ccccc2[nH]1)Nc1nc(-c2cccc(Br)c2)cs1,-3.8% (inactive)
9,CCOC(=O)C1CCN(C(=O)CCS(=O)(=O)c2ccc3c(c2)CC(C)N3C(=O)CC)CC1 (centres undefined),0.4% (inactive)
10,Cc1ccc(C)c(N2CCN(C(=O)CN(C)S(=O)(=O)c3cnc[nH]3)CC2)c1,-1.7% (inactive)
11,O=C(NCCO)c1cccc2c1C(=O)c1ccccc1-2,-1.3% (inactive)
12,Cc1[nH]c2ccccc2c1C(=O)COC(=O)Cn1c(C(F)(F)F)nc2ccccc21,0.2% (inactive)
13,Cc1ccc(CNS(=O)(=O)/C=C/c2ccc3c(c2)OCO3)cc1,-2.2% (inactive)
14,CC(=O)Nc1ccccc1C(=O)N1CCN(c2cccc(C)c2C)CC1,-1.4% (inactive)
15,O=C(NCc1ccccn1)C1CC(c2ccc(F)cc2)=NO1 (centres undefined),-1% (inactive)
16,CSc1nccc(N2CCN(c3ccc(F)cc3)CC2)n1,5.7% (inactive)
17,Cc1ccc(NC(=O)c2ccc(OC(=S)N3CCOCC3)cc2)cc1,-1.3% (inactive)
18,Cc1cc(C)n(C(=O)COc2c(C)cccc2C)n1,-2.8% (inactive)
19,CCc1ccc(-c2nc(CCl)cs2)cc1,-1.7% (inactive)
20,C=CCNCCCCOc1ccc(C)cc1[N+](=O)[O-],-1.5% (inactive)
21,CN(C)S(=O)(=O)c1ccc(C(=O)OCc2ccc(C#N)cc2)cc1,-0.2% (inactive)
22,C(=N\Nc1nc(N2CCOCC2)nc(N2CCOCC2)n1)/c1cccnc1,1.2% (inactive)
23,CCOC(=O)c1cc2cc([N+](=O)[O-])cc(OC)c2oc1=O,0% (inactive)
24,CC(=O)c1c(C)[nH]c(C(=O)COC(=O)CCSc2ccccc2)c1C,0.3% (inactive)

row,Compound,cellular ATP content (survival)
1,COc1ccc(-c2csc(Nc3ccccc3)n2)cc1,-1.2% (inactive)
2,C=CC[C@@H]1Cc2c(Br)ccc(Br)c2[C@@H](CC=C)N1,-0.9% (inactive)
3,Cc1ccccc1OCc1nnc(SCC(=O)Nc2ccc3nc(SCC(=O)Nc4ccccc4)sc3c2)n1C,-0.5% (inactive)
4,COc1cc(NC(=O)CN2c3cccc4cccc(c34)S2(=O)=O)cc(OC)c1OC,-1% (inactive)
5,C=CCn1c(=O)c(C(=O)OCC)c(O)c2ccccc21,-1.4% (inactive)
6,CC(C)c1ccc(N2C(=O)CSC23C(=O)N2CCCc4cccc3c42)cc1 (centres undefined),-0.3% (inactive)
7,O=C1CCc2cc(S(=O)(=O)NC(Cc3ccccc3)C(=O)NC3CCCCC3)ccc2N1 (centres undefined),0% (inactive)
8,Cc1ccc(CCNC(=O)C2CCN(C(=O)N(C)C)CC2)cc1,-1.1% (inactive)
9,CCOC(=O)CC1ON(C)C(=O)N1c1ccc(Cl)cc1Cl (centres undefined),0.4% (inactive)
10,COc1cc(/C=N/Nc2nc(Nc3ccccc3)nc(N3CCCCC3)n2)ccc1OCC(=O)O,-1.5% (inactive)
11,COCCN(C(=O)Cc1cccs1)C(C(=O)NC1CCCC1)c1ccc(OC)c(OC)c1 (centres undefined),-1% (inactive)
12,Cc1ccc(-c2nnc(CSc3nnc(COc4cccc5ccccc45)n3-c3ccccc3)o2)cc1,0.6% (inactive)
13,CC(C)=CCN1CCN(Cc2ccc(C)s2)CC1CCO (centres undefined),0.8% (inactive)
14,c1cnc2c(SCc3ccc(-c4nnco4)cc3)cccc2c1,-0.4% (inactive)
15,CC(=O)Nc1nc2ccc(NC(=O)c3ccco3)cc2s1,-5.6% (inactive)
16,O=C1OC(Cc2ccccn2)C(=O)C1=C1SCCS1 (centres undefined),-2.9% (inactive)
17,O=C(c1ccc(Cl)c(S(=O)(=O)N2CCCCCC2)c1)N1CCN(c2ccccc2O)CC1,0.3% (inactive)
18,NS(=O)(=O)c1ccc(CCNC(=O)CN2CCN(c3cccc(Cl)c3)CC2)cc1,-2.9% (inactive)
19,Cn1c(N)c(C(=O)COC(=O)c2ccnc3ccccc23)c(=O)n(C)c1=O,-2.1% (inactive)
20,O=C1CCCN1CCCN1C(=O)N[C@@H](Cc2ccccc2)C1=O,2% (inactive)
21,Cc1cc(C)cc(OCC(=O)NNC(=O)C2CCCO2)c1 (centres undefined),-0.3% (inactive)
22,CC1CCCC(NC(=O)COC(=O)Cc2ccsc2)C1C (centres undefined),-1.7% (inactive)
23,Cc1ccc(CSCc2nnc(SCC(=O)N3CCN(c4ccccc4)CC3)n2C)cc1,2% (inactive)
24,N#Cc1ccccc1Cn1cc(/C=C/[N+](=O)[O-])c2ccccc21,4% (inactive)

row,Compound,cellular ATP content (survival)
1,O=C(CCn1nnc2ccccc21)Nc1nnc(-c2ccccc2F)s1,0.6% (inactive)
2,Cc1ccc(C)c(N2CCN(C(=O)COc3cc(=O)n(C)c4ccccc34)CC2)c1,-0.1% (inactive)
3,Cc1ccc(CNC(=O)C(=O)NCC2OCCN2C(=O)c2cccs2)cc1 (centres undefined),-0.2% (inactive)
4,CCN1C=C(Cc2ccc(OC)cc2)C2=C(C1)C(c1ccc(OC)cc1)C(C#N)=C(N)O2 (centres undefined),-1.8% (inactive)
5,O=C(N/N=C/c1ccc(OCC(=O)N2CCCCC2)cc1)c1ccccc1O,2.1% (inactive)
6,CCC1Sc2ccccc2N(CC(=O)NC2CCCC2)C1=O (centres undefined),-1.6% (inactive)
7,Cc1ccc(C(=O)N/C(=C\c2ccc(Br)cc2)c2nc(=S)[nH][nH]2)cc1,-11.2% (inactive)
8,COc1ccc(OC)c(NC(=O)C2CCC(CNc3c(N4CCC(C)CC4)c(=O)c3=O)CC2)c1 (centres undefined),1.6% (inactive)
9,O=CN1CCN(C(=O)c2ccc([N+](=O)[O-])cc2)CC1,1.3% (inactive)
10,COc1cccc(C(=O)CSc2nnc(CNS(C)(=O)=O)n2-c2ccc(C)cc2)c1,0.4% (inactive)
11,COCc1ccc([C@@H]2C[C@H]3CN(Cc4ccccc4C)C(=O)[C@]34CCCN24)o1,6.6% (inactive)
12,CCCOC(=O)CN1C(=O)c2ccccc2C1=O,-2.4% (inactive)
13,Cc1ccc(S(=O)(=O)N(CC(=O)N/N=C/c2cccc(Cl)c2)c2cccc3cccnc23)cc1,4.7% (inactive)
14,CCC(Sc1nc(N)cc(=O)[nH]1)C(=O)Nc1cc(C)on1 (centres undefined),1.6% (inactive)
15,COc1ccc(NC(=O)c2ccccc2NC(=O)CSc2ccc(C)cc2)cc1,4% (inactive)
16,Cc1ccc(C(=O)NNC2CC(=O)N(c3ccc4c(c3)OCCO4)C2=O)cc1 (centres undefined),-0.8% (inactive)
17,NC(N)=NC(N)=Nc1ccc(SC(F)(F)F)cc1,0.3% (inactive)
18,COc1ccccc1-c1noc(CCC(=O)Nc2cc(C(F)(F)F)ccc2Cl)n1,1% (inactive)
19,O=C(Nc1cccc(-c2cn3cccnc3n2)c1)Nc1ccccc1F,-0.8% (inactive)
20,O=C(NNS(=O)(=O)c1ccccc1)c1ccc(S(=O)(=O)N2CCCCC2)cc1,-2.8% (inactive)
21,CSc1ccc(C(C(C(=O)c2cccs2)N2CCOCC2)N2CCOCC2)cc1 (centres undefined),-1.7% (inactive)
22,CCCn1c(=O)c2ccccc2n2c(SCC(=O)NCc3cccs3)nnc12,2.6% (inactive)
23,COC(=O)C1=C(N)Oc2cc(C)n(Cc3cccnc3)c(=O)c2C1c1cc(OC)ccc1OC (centres undefined),-3.1% (inactive)
24,O=C(COc1ncnc2scc(-c3ccccc3)c12)NC1CCCc2ccccc21 (centres undefined),-2.4% (inactive)

row,Compound,cellular ATP content (survival)
1,O=c1ccccn1CCOc1ccccc1Cl,0.2% (inactive)
2,CCOC(=O)C1C(=O)C=C(c2ccc(Br)cc2)CC1c1ccco1 (centres undefined),0.2% (inactive)
3,C[C@@H]1NC(=O)c2cc([N+](=O)[O-])cc(I)c2NCCCC[C@@H](C(N)=O)NC(=O)[C@H](CCC(=O)O)NC1=O,6.5% (inactive)
4,Cc1cc(C)n2nc(-c3ccsc3-n3c(C)ccc3C)cc2n1,6% (inactive)
5,Cn1c(=NC(=O)C2CCN(S(=O)(=O)c3cccs3)CC2)sc2ccccc21,-0.7% (inactive)
6,COC(=O)COc1ccc(S(=O)(=O)N2CCc3ccccc3C2)cc1C,-0.7% (inactive)
7,Cc1ccc(C(=O)/C=C/c2ccc(F)cc2)o1,-13.2% (inactive)
8,O=C(O)CCCn1cc(NC(=O)c2cc(F)c(F)cc2Cl)cn1,-2.1% (inactive)
9,COc1ccccc1CNC(=O)CCNC(=O)Cn1cnc2ccccc2c1=O,0.7% (inactive)
10,CC1(C)CC(=O)C2=C(C1)NC(=O)CC2c1cc2c(cc1Br)OCO2 (centres undefined),-0.1% (inactive)
11,O=C(N/N=C/c1ccncc1)NC1CCCCC1,-0.5% (inactive)
12,COc1cc(C(=O)Nc2cccc(-c3cn4cccnc4n3)c2)cc(OC)c1OC,-2% (inactive)
13,O=C1c2ccccc2C(=O)C1C1=Nc2ccccc2NC(c2ccccc2)C1 (centres undefined),4.7% (inactive)
14,Nc1ccc(Cc2nc3cc4ccccc4cc3[nH]2)cc1,-1.5% (inactive)
15,CCc1cccc(C)c1NC(=S)N(Cc1cccnc1)Cc1ccco1,-2.7% (inactive)
16,O=C(COc1ccc(Cl)cc1)N1CCN(C(=O)Cc2ccccc2)CC1,5.3% (inactive)
17,CCOC(=O)N1CCN(C(=O)c2cnn3ccccc23)CC1,2.2% (inactive)
18,O=C(N/N=C/c1cccc(Oc2ccccc2)c1)c1ccccc1Br,0% (inactive)
19,Cc1cccc(-n2cnc3cc(C(=O)N4CCc5ccccc54)ccc32)c1,-2.1% (inactive)
20,Cc1[nH]nc(Nc2ccc(O)cc2)c1[N+](=O)[O-],-1.1% (inactive)
21,O=C(/C=C/c1ccco1)OCn1nnc2ccccc2c1=O,-0.7% (inactive)
22,Cc1cccc(-c2ncc(CN3CCN(CCC(C)C)C(CCO)C3)cn2)c1 (centres undefined),0.8% (inactive)
